Assay results: ChEMBL document CHEMBL3433997, “St. Jude Leishmania screening dataset” (2016)

Assays:
Assay type in all cases: functional
[1] = molecular target: Solute carrier family 2, facilitated glucose transporter member 1 (Homo sapiens) (UniProt P11166); assay: ST_JUDE_LEISH: Cytotoxicity at 2uM final concentration against transgenic Leishmania Mexicana promastigotes LmGLUT1 that are glucose transport deficient and complemented with the human glucose transporter GLUT1. Activity is measured by DNA content using SYBR green in vitro
Chain of Solute carrier family 2, facilitated glucose transporter member 1 (Homo sapiens) (P11166 whole entry): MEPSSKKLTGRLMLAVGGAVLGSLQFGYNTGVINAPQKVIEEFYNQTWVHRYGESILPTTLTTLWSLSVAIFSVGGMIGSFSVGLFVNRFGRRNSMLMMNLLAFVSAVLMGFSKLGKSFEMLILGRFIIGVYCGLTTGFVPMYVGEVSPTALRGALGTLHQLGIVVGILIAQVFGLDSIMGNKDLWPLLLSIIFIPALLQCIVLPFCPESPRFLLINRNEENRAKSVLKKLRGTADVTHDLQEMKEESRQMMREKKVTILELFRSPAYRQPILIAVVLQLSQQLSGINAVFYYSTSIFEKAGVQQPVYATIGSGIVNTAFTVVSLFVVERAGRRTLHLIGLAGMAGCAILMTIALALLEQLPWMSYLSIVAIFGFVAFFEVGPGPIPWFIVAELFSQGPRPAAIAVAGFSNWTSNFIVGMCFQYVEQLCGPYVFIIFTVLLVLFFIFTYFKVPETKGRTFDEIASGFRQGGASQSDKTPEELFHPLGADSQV

[2] = molecular target: Hexose transporter 1 (Plasmodium falciparum) (UniProt O97467); assay: ST_JUDE_LEISH: Cytotoxicity at 2uM final concentration against transgenic Leishmania Mexicana promastigotes LmPfHT that are glucose transport deficient and complemented with the Plasmodium falciparum hexose transporter. Activity is measured by DNA content using SYBR green in vitro
[3] = molecular target: Glucose transporter (Leishmania mexicana) (UniProt O61059); assay: ST_JUDE_LEISH: Cytotoxicity at 2uM final concentration against transgenic Leishmania Mexicana promastigotes LmGT2 that are glucose transport deficient and complemented with the L. Mexicana glucose transporter 2. Activity is measured by DNA content using SYBR green in vitro

Compound | inhibition [1] [%] | inhibition [2] [%] | inhibition [3] [%]
Cc1cccc2nc(-c3ccc(-c4ccc(CN5CCN(CCN6CCOCC6)CC5)cc4)s3)[nH]c12 | 2.9 | 3.89 | 1.02
O=C(/C=C/c1ccc(Cl)c(Cl)c1)NCCCCCN1CCC(NC(=O)Nc2cc(F)ccc2F)CC1 | 2.34 | 2.81 | 6.16
Cn1nc(-c2cccc(CNC3CCc4ccccc43)c2)c2cnc(NCCCN3CCCC3)nc21 (stereo not given) | 29.9 | 32.6 | 25.9
CC(C)(C)c1ccc(CNCC(C)(C)c2nc(-c3ccnc(N)n3)c(-c3ccc(Cl)c(O)c3)[nH]2)cc1 | 5.04 | 6.23 | 4.54
CCC(CCON1C(N)=NC(N)=NC1(C)C)c1ccc(Cl)cc1 (stereo not given) | 4.18 | 1.03 | 2.41
Cc1ccc(-c2nc3cc(C(=O)NC4CCC(N5CCCc6ccc(C#N)cc6C5)CC4)ccc3[nH]2)cc1 (stereo not given) | -1.44 | -0.52 | 5.12
CC(=O)Nc1cccc(CN(Cc2ccc(-c3ccc(CNCc4cccnc4)cn3)cc2)C(=O)Cc2cccnc2)c1 | 14.6 | 10.7 | 14
CC1CN(c2ccc3[nH]cc(Sc4ccc(-c5cccs5)cc4)c3c2)CC(C)N1 (stereo not given) | -0.79 | -1.78 | -1.36
Cc1ccc(NC(=O)NC2CCN(CCC(NC(=O)Cc3ccccc3)c3ccc(Cl)c(Cl)c3)CC2)cc1 (stereo not given) | -2.11 | -2.83 | -3.14
Cc1cc(Nc2ccccc2)nc(Nc2ccccc2)n1 | 9.14 | 8.33 | 1.86
CCOC(=O)c1cn(CC)c2cc(N(C)CCc3ccc(OC)c(OC)c3)c(F)cc2c1=O | 2.15 | 1.21 | 1.68
Oc1ccc2[nH]c(-c3cccs3)nc2c1CN1CCC(N2CCCC2)CC1 | 3.78 | 6.78 | 5.89
COc1ccc(CNC2CCN(C)CC2)cc1-c1ccc(S(=O)(=O)NCc2ccccc2)s1 | 9.42 | 11.8 | 11.2
Cc1cc(C)cc(CC(=O)N2CCC(n3c(C)nc4ccc(C)cc43)CC2)c1 | 2.35 | 1.45 | 1.51
CCc1sc(-c2ccc(C(C)(C)C)cc2)nc1C(=O)NCCCN1CCCC1=O | -1.44 | -2.22 | -4.69
COCCN1CCC(N(Cc2ccc(-c3ccc(OC(F)(F)F)cc3)cc2)C(=O)Cn2c(CCc3cccc(F)c3F)cc(=O)c3ccccc32)CC1 | 4.31 | 4.88 | 4.4
Cc1cccc2nc(-c3ccc(-c4ccc(NC(=O)C(C)CN5CCN(C)CC5)cc4)s3)[nH]c12 (stereo not given) | 3.39 | 3.1 | 2.29
CN1CCN(CC(=O)Nc2ccc(-c3ccc(-c4nc5cc(C(F)(F)F)ccc5[nH]4)cc3)cc2)CC1 | 2.58 | 0.64 | 1.55

Compound | inhibition [1] [%] | inhibition [2] [%] | inhibition [3] [%]
COc1ccccc1CCNc1nc(C)cc(N[C@@H](CC(C)C)C(=O)NCc2cccs2)n1 | 6.71 | 5.41 | 4.04
CN1CCCc2ccc(NC(=O)Nc3ccc(-c4ccccc4)cc3)cc2C1 | -3.44 | 0.82 | -0.14
CCN(CC)CCCCNc1cc(-c2[nH]c(-c3c(Cl)cccc3Cl)nc2-c2ccc3cc(OC)ccc3c2)ccn1 | 0.05 | -1.62 | -0.83
Oc1c(C(Nc2nc3ccccc3s2)c2ccccc2)ccc2cccnc12 (stereo not given) | 2.66 | 3.92 | -1.54
COc1ccc(Cn2c(Nc3cccc(C(F)(F)F)c3)nc3cc(C(=O)NCCN4CCCC4)ccc32)cc1Cl | 0.36 | -0.47 | 0.72
O=C(/C=C/c1c(Cl)cccc1Cl)NC1CCC(CN2CCC(c3c[nH]c4ccncc34)CC2)CC1 (stereo not given) | 5.27 | 5.98 | 4.84
Cc1cccc(OC2CCN(c3ncc(C(=O)NCCCN4CCCC4=O)cc3Cl)CC2)c1 | 0.59 | 2.47 | 0.99
C=Cc1sc(CNCCCNc2cc(=O)c3ccccc3[nH]2)c(C)c1Br | 0.34 | 0.27 | -0.58
Cc1ccc(NC(=O)c2ccc3ncccc3c2)cc1OC1CCN(C(C)C)C1 (stereo not given) | 8.85 | 10.2 | 9.34
CC(C)(C)c1ccc(CN2CCC(NC(=O)c3cc(-c4cccc(C(F)(F)F)c4)cs3)C2)cc1 (stereo not given) | 0.92 | 0.62 | 1.98
COc1ccc(C2CC(=O)C3=C(C2)NC(C)=C(C(=O)OC(C)C)C3c2ccc(O)cc2)cc1OC (stereo not given) | 8.55 | 8.07 | 5.45
FC(F)(F)c1cccc(CCNc2nccc(NCc3ccc(Cl)cc3Cl)n2)c1 | 9.74 | 6.08 | 1.55
CCCCCCc1cnc2nc(N)nc(N)c2c1C | 10.8 | 10 | 10.3
Cc1ccc(-c2cc(C(=O)Nc3ccc(S(=O)(=O)N4CC(C)OC(C)C4)cc3)[nH]n2)c(O)c1 (stereo not given) | 3.32 | 2.68 | 3.48
CN(CCCCNC(=O)c1cc2ccccc2[nH]1)C1CC2(CCN(C(=O)OC(C)(C)C)CC2)c2ccccc21 (stereo not given) | -1.12 | -1.35 | -1.2
Cc1onc(-c2ccccc2)c1C(=O)Nc1nc(-c2ccccn2)nc2ccsc12 | 2.38 | 1.96 | 0.03
O=c1ccc2ccc(F)c3c2n1CC3CN1CCC(NCc2ccc(-c3cccc(Cl)c3)nc2)CC1 (stereo not given) | 26.2 | 21.3 | 14.9
